# Assay results from PubChem BioAssay (NCATS).
# Inconclusive results are not listed. Where a call stands in place of a potency, no number is given. A number with no mark means an inactive call. Activity calls are given as the source filed them. Calls follow the shape of the dose curve; as a rule, active = well fitted cell-killing curve with a large enough effect; inconclusive = small, poorly fitted or top-dose-only effect, or effect the other way; inactive = flat fitted curve, though single readings scatter. Where a SMILES comes first, the peptide text is derived from it. Bridges are numbered along the chain shown (N, C = ends). [ ]: non-standard residue; d: D form. The star is where a group is joined. X1 = CCC(C)C(N)C1=NC(C(=O)*)CS1; dOrn = NCCC[C@@H](N)C(=O)O
# Experiments:
# Experiment in all cases: Primary qHTS to identify gynecologic anti-cancer compounds using libraries of approved drugs and bioactive compounds (AID 1345084); also: nearly all actives have a fitted effect of over 55% in size
# Conditions in all cases: Gynecologic cancer cell panel viability, ATPlite luminescence, 48 h; series mostly up to 57.5 µM
# [1] = system: SKOV3
# In short: (§1)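 Measured: luminescence after ATPlite addition (15 min, RT). Exposure: 48 h, 37 C, 5% CO2.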
# [2] = system: Tov-21-G
# In short: as §1
# [3] = system: Tov112D
# In short: as §1
# Potency is read from the fitted curve at half-maximal effect.
structure (smiles),measurement,setting,value
C/C=C(\C)C(=O)O[C@@H]1CC2[C@@H](CC=C3C[C@@H](O[C@H]4C[C@H](OC)[C@H](O[C@H]5C[C@H](OC)[C@H](O[C@H]6C[C@H](OC)[C@H](O[C@H]7C[C@@H](OC)[C@H](O[C@@H]8O[C@H](CO)[C@@H](O)[C@H](O)[C@H]8O)[C@@H](C)O7)[C@@H](C)O6)[C@@H](C)O5)[C@@H](C)O4)CC[C@@]32C)[C@@]2(O)CC[C@H](C(C)=O)[C@@]12C (some centres undefined),"activity change, negative = cytotoxicity",[1],-0.126% [at 6.55 µM]
same,"activity change, negative = cytotoxicity",[2],2.08% [at 6.55 µM]
same,"activity change, negative = cytotoxicity",[3],-2.78% [at 6.55 µM]
CC1=C(C)C(=O)OC(C(C)(O)C2CCC3C4CC=C5CC(OC6OC(COC7OC(CO)C(O)C(O)C7O)C(O)C(O)C6O)CC(O)C5(C)C4CCC32C)C1 (centres undefined),Potency,[1],inactive
same,Potency,[2],inactive
same,Potency,[3],inactive
CC1(C)CC[C@]2(C(=O)O)CC[C@]3(C)C(=CCC4[C@@]5(C)C[C@H](O)[C@H](O[C@@H]6OC[C@H](O)[C@H](O)[C@H]6O)[C@@](C)(CO)C5CC[C@]43C)[C@@H]2C1 (some centres undefined),Potency,[1],inactive
same,Potency,[2],inactive
same,Potency,[3],inactive
CCc1nc(C(N)=O)c(Nc2ccc(N3CCC(N4CCN(C)CC4)CC3)c(OC)c2)nc1NC1CCOCC1,Potency,[1],1120 nM (active)
CC1=CC[C@]2(C(=O)O[C@@H]3O[C@H](CO[C@@H]4O[C@H](CO)[C@@H](O[C@@H]5O[C@@H](C)[C@H](O)[C@@H](O)[C@H]5O)[C@H](O)[C@H]4O)[C@@H](O)[C@H](O)[C@H]3O)CC[C@]3(C)C(CCC4[C@@]5(C)C[C@@H](O)[C@H](O)[C@@](C)(CO)C5CC[C@]43C)C2C1C (some centres undefined),"activity change, negative = cytotoxicity",[1],-2.91% [at 11.6 µM]
same,"activity change, negative = cytotoxicity",[2],4.72% [at 11.6 µM]
same,"activity change, negative = cytotoxicity",[3],-1.58% [at 11.6 µM]
N[C@@H](CC(=O)N1CCn2c(nnc2C(F)(F)F)C1)Cc1[nH]nc2c(F)c(F)ccc12,Potency,[1],inactive
same,Potency,[2],inactive
same,Potency,[3],inactive
COc1cc(/C=C/C(=O)OC2CC(OC(C)=O)C(OC(C)=O)C3C2CCC2C(=O)OC(c4ccoc4)CC23C)ccc1O[C@@H]1O[C@H](CO)[C@@H](O)[C@H](O)[C@H]1O (some centres undefined),Potency,[1],inactive
same,Potency,[2],inactive
same,Potency,[3],inactive
OC[C@H]1O[C@@H](n2cnc3c(NCc4ccc(O)cc4)ncnc32)[C@H](O)[C@@H]1O,Potency,[1],inactive
Cc1nc2c(-c3cnc(N)nc3)nc(N3CCOCC3)nc2n1C(C)C,Potency,[1],562 nM (active)
same,Potency,[2],631 nM (active)
C(#Cc1cccc(CN2CCOCC2)c1)CCN1CCCCC1,Potency,[1],inactive
same,Potency,[2],inactive
same,Potency,[3],inactive
OCC1=CC[C@@H]2C=CO[C@@H](O[C@@H]3O[C@H](CO)[C@@H](O)[C@H](O)[C@H]3O)[C@H]12,Potency,[1],inactive
same,Potency,[2],inactive
same,Potency,[3],inactive
COC(=O)C[C@@H]1C(C(=O)O)=CO[C@@H](O[C@@H]2O[C@H](CO)[C@@H](O)[C@H](O)[C@H]2O)/C1=C\COC(=O)/C=C\c1ccccc1,Potency,[1],inactive
same,Potency,[2],inactive
same,Potency,[3],inactive
CC(C)=CCc1ccc(Oc2c(O)cc(C)cc2CO)c(C(=O)O)c1O,Potency,[1],inactive
same,Potency,[2],inactive
same,Potency,[3],inactive
CC(=O)NC(C(=O)OC1CCC(C)(C)C2CC=C3C(=O)OCC3(O)C12C)C(C)C (centres undefined),Potency,[1],inactive
same,Potency,[2],inactive
same,Potency,[3],inactive
CC1OC(O[C@H]2[C@@H](O)C[C@@]3(C)C([C@H](O)C[C@]4(C)C3CC=C3C5CC(C)(C)CC[C@]5(C(=O)OC5OC(CO)C(O)C(O)C5OC5OCC(OC6OCC(OC7OCC(O)C(O)C7O)C(O)C6O)C(OC6OCC(O)(CO)C6O)C5O)CC[C@]34C)[C@]2(C)CO)C(O)C(O)C1O (some centres undefined),"activity change, negative = cytotoxicity",[1],-0.54% [at 6.55 µM]
same,"activity change, negative = cytotoxicity",[2],-10.9% [at 6.55 µM]
same,"activity change, negative = cytotoxicity",[3],7.32% [at 6.55 µM]
CC1C(=O)CC2C3C(O)CC(C(=O)O)C12CC3(C)C (centres undefined),Potency,[1],inactive
same,Potency,[2],inactive
same,Potency,[3],inactive
CC(=O)N1c2ccccc2C2(O)CC3C(=O)NC(CC(C)C)C(=O)N3C12 (centres undefined),Potency,[1],inactive
same,Potency,[2],inactive
same,Potency,[3],inactive
CC1OC(OC2C(C)OC(OC3C(OC(=O)/C=C/c4ccc(O)cc4)C(CO)OC(OC4(COC(=O)/C=C/c5ccc(O)cc5)OC(CO)C(O)C4O)C3OC3OCC(O)(CO)C3O)C(O)C2O)C(O)C(O)C1O (centres undefined),"activity change, negative = cytotoxicity",[1],28.4% [at 11.6 µM]
same,"activity change, negative = cytotoxicity",[2],1.37% [at 11.6 µM]
same,"activity change, negative = cytotoxicity",[3],-2.2% [at 11.6 µM]
CCN(c1cc(C#CCN2CCOCC2)cc(C(=O)NCc2c(C)cc(C)[nH]c2=O)c1C)C1CCC(N(C)CCOC)CC1 (centres undefined),Potency,[1],inactive
same,Potency,[2],inactive
same,Potency,[3],inactive
CCC(C)/C=C(C)/C=C/C1=CC2=C(Cl)C(=O)C(C)(OC(C)=O)C(=O)C2=CN1CCCC(=O)O (centres undefined),Potency,[1],inactive
same,Potency,[2],inactive
same,Potency,[3],inactive
CON(C)C(=O)N1N=C(c2cc(F)ccc2F)S[C@@]1(CCCN)c1ccccc1,Potency,[1],inactive
COc1cc(C(=O)OC[C@H]2O[C@H](O[C@@]3(CO)O[C@@H](CO)[C@H](O)[C@H]3O)[C@H](O)[C@@H](O)[C@@H]2O)ccc1O,Potency,[1],inactive
same,Potency,[2],inactive
same,Potency,[3],inactive
OC1COC(OCC2OC(OCCc3ccccc3)C(O)C(O)C2O)C(O)C1O (centres undefined),Potency,[1],inactive
same,Potency,[2],inactive
same,Potency,[3],inactive
CC(C)CC1(C(=O)OCc2ccc(O[C@@H]3O[C@H](CO)[C@@H](O)[C@H](O)[C@H]3O)cc2)CC(=O)OC(C(=O)O)CC(=O)OCC2OC(O1)C(OC(=O)/C=C/c1ccc(O)cc1)C(O)C2O (some centres undefined),"activity change, negative = cytotoxicity",[1],-14.9% [at 11.6 µM]
same,"activity change, negative = cytotoxicity",[2],-1.82% [at 11.6 µM]
same,"activity change, negative = cytotoxicity",[3],0.377% [at 11.6 µM]
CC1CCC2(O1)C(C)(C)CC(O[C@@H]1O[C@H](CO[C@@H]3OC[C@](O)(CO)[C@H]3O)[C@@H](O)[C@H](O)[C@H]1O)CC2(C)O (some centres undefined),Potency,[1],inactive
same,Potency,[2],inactive
same,Potency,[3],inactive
CC(NCc1ccc(OCc2cccc(F)c2)cc1)C(N)=O (centres undefined),Potency,[1],inactive
same,Potency,[2],inactive
same,Potency,[3],inactive
O=C(O)CCc1cc2ccoc2cc1O[C@@H]1O[C@H](CO[C@@H]2OC[C@](O)(CO)[C@H]2O)[C@@H](O)[C@H](O)[C@H]1O,Potency,[1],inactive
same,Potency,[2],inactive
same,Potency,[3],inactive
CC1C/C=C/C=C\CCCCC(O)C/C=C/C(=O)O1 (centres undefined),Potency,[1],inactive
same,Potency,[2],inactive
same,Potency,[3],inactive
O=c1c2cccnc2n(-c2cccc([N+](=O)[O-])c2)c(=O)n1Cc1ccncc1,Potency,[1],inactive
same,Potency,[2],inactive
same,Potency,[3],inactive
COC(=O)[C@]12C(=O)C(C)=C(O)[C@@]1(C)C(C)=CC1[C@@]34CC[C@@H](OC(C)=O)C(C)(C)C3[C@H](C[C@]12C)OC4=O (some centres undefined),Potency,[1],inactive
same,Potency,[2],inactive
same,Potency,[3],inactive
CCn1c2ccccc2c2cc(CNC)ccc21,Potency,[1],inactive
same,Potency,[2],inactive
same,Potency,[3],inactive
C[C@@H]1C/C=C/C=C\C=C\C=C\[C@H](O[C@@H]2O[C@H](C)[C@@H](O)[C@H](N)[C@@H]2O)C[C@@H]2O[C@](O)(C[C@@H](O)C[C@H]3O[C@@H]3/C=C/C(=O)O1)C[C@H](O)[C@H]2C(=O)O,Potency,[1],inactive
same,Potency,[2],inactive
same,Potency,[3],inactive
CC1(CCC(=O)O)C(=O)C=CC23CC4CC(OC4(C)C2O)C13 (centres undefined),Potency,[1],inactive
same,Potency,[2],inactive
same,Potency,[3],inactive
COc1c(OC2OC(CO)C(O)C(O)C2O)ccc(O)c1C(=O)OCc1ccccc1O[C@@H]1O[C@H](CO)[C@@H](O)[C@H](O)[C@H]1O (some centres undefined),Potency,[1],inactive
same,Potency,[2],inactive
same,Potency,[3],inactive
CCC(C)C(N)C1=NC(C(=O)N[C@@H](CC(C)C)C(=O)N[C@H](CCC(=O)O)C(=O)N[C@H](C(=O)N[C@H]2CCCCNC(=O)[C@H](CC(N)=O)NC(=O)[C@@H](CC(=O)O)NC(=O)[C@H](Cc3cnc[nH]3)NC(=O)[C@@H](Cc3ccccc3)NC(=O)[C@H]([C@@H](C)CC)NC(=O)[C@@H](CCCN)NC2=O)[C@@H](C)CC)CS1 (some centres undefined) (X1-L[dE]IK[dOrn]I[dF]H[dD]N; lactam 4-C),Potency,[1],inactive
same,Potency,[2],inactive
same,Potency,[3],inactive
CC(C)CC(=O)OC[C@H]1O[C@@](COC(=O)CC(C)C)(O[C@H]2O[C@H](CO)[C@@H](O)[C@H](O)[C@H]2O)[C@@H](OC(=O)CC(C)C)[C@@H]1OC(=O)CC(C)C,Potency,[1],inactive
same,Potency,[2],inactive
same,Potency,[3],inactive
C=C(C)[C@H]1C[C@@H](O)C(=C)CC[C@@H](O)C(=C)[C@@H](O)C1,Potency,[1],inactive
same,Potency,[2],inactive
same,Potency,[3],inactive
C#Cc1cnc2[nH]c(=O)n(C(CC)CC)c2n1,Potency,[1],inactive
same,Potency,[2],inactive
same,Potency,[3],inactive
CC(C)c1cc2c(c(O)c1O[C@@H]1O[C@H](CO)[C@@H](O)[C@H](O)[C@H]1O)CC1(O)CCC(O)C(C)(C)C1CC2 (some centres undefined),Potency,[1],inactive
same,Potency,[2],inactive
same,Potency,[3],inactive
C[C@@]12C[C@]3(O)O[C@H](O1)[C@]1(COC(=O)c4ccccc4)[C@H]3C[C@@]12O[C@@H]1O[C@H](COC(=O)c2ccccc2)[C@@H](O)[C@H](O)[C@H]1O,Potency,[1],inactive
same,Potency,[2],inactive
same,Potency,[3],inactive
C=C1CC2[C@]3(C)C(=C(O)C(=O)[C@@]2(C)[C@]2(C(=O)OC)C(=O)C(C)OC(=O)[C@@]12C)C(C)(C)C(=O)CC3O (some centres undefined),Potency,[1],inactive
same,Potency,[2],inactive
same,Potency,[3],inactive
CC(=O)O[C@@]1(C)C[C@@H](O)[C@]2(O)C=CO[C@@H](O[C@@H]3O[C@H](CO)[C@@H](O)[C@H](O)[C@H]3O)[C@@H]21,Potency,[1],inactive
same,Potency,[2],inactive
same,Potency,[3],inactive
C=C/C=C/[C@@H]1OC[C@H](/C=C/C=C/C)[C@H]1O,Potency,[1],inactive
same,Potency,[2],inactive
same,Potency,[3],inactive
CC(C)CC(=O)OC[C@H]1O[C@@](COC(=O)CC(C)C)(O[C@H]2O[C@H](CO)[C@@H](O)[C@H](O)[C@H]2OC(=O)CC(C)C)[C@@H](OC(=O)CC(C)C)[C@@H]1O,Potency,[1],inactive
same,Potency,[2],inactive
same,Potency,[3],inactive
CNC(=O)COC(=O)NCCC1CCN(c2cccc(C)n2)CC1,Potency,[1],inactive
same,Potency,[2],inactive
same,Potency,[3],inactive
CC(=O)c1c(O)cc2c(c1C)C(=O)CC(O)C2 (centres undefined),Potency,[1],inactive
same,Potency,[2],inactive
same,Potency,[3],inactive
O=C(COc1ccc(Cl)cc1)NC1CCC(NC(=O)COc2ccc(Cl)cc2)CC1 (centres undefined),Potency,[1],inactive
same,Potency,[2],inactive
same,Potency,[3],inactive
